# Out of some 360,000 compounds screened, about 8,200 (2.3%) were called active. Many of the other results were omitted from the sample, so actives are more common in it than they were. A number with no mark means an inactive call. Cut-off read from the data, not from the text of the source: active = inhibition above about 27%; inactive = the rest.
# Target: Fructose-bisphosphate aldolase (Mycobacterium tuberculosis (strain ATCC 25618 / H37Rv)) (UniProt P9WQA3)
# Experiment: M. tuberculosis aldolase activity blockers – biochemical, fluorescence, strain H37Rv, primary screen (AID 588726);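 note: 0% = vehicle and 100% = reference inhibitor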
# Details: purified M. tuberculosis FBA, fluorescence read-out, at 1 µM, active compounds read high
# Sequence of Fructose-bisphosphate aldolase (Mycobacterium tuberculosis (strain ATCC 25618 / H37Rv)) (P9WQA3 whole entry, looked up): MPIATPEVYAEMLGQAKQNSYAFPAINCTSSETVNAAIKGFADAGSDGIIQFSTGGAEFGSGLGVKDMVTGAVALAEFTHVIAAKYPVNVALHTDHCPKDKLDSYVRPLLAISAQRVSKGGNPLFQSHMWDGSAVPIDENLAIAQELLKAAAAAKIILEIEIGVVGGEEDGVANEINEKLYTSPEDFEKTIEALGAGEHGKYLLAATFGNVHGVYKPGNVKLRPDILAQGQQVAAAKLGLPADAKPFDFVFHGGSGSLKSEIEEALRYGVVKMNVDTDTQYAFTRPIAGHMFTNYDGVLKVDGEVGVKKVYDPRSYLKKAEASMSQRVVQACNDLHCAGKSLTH
row,Compound,inhibition
1,CCOC(=O)C1CCN(C(=O)/C=C/c2cc(OC)c(OC)c(OC)c2)CC1,6.09%
2,O=C(c1ccc(Cl)cc1)n1cnc2ccccc21,5.13%
3,COc1ccccc1OCC(=O)OCc1cc(-c2ccco2)on1,2.93%
4,CC(=O)N1N=C(c2ccncc2)OC1(Cc1ccccc1)Cc1ccccc1,46.8% (active)
5,Cc1cnc(C(=O)OCC(=O)N2CCc3ccccc32)cn1,69% (active)
6,CCCN(CCC)CCCNC(=O)CNC(=O)c1nn(-c2ccc(OC)cc2)c(=O)c2ccccc12,1.04%
7,COc1ccc2c(c1)C(=C(C#N)C#N)C(=O)N2CCc1ccccc1,0.52%
8,COC(=O)c1sc(N)c(C(=O)OC)c1COC(=O)CNS(=O)(=O)c1ccc(C)cc1,1.77%
9,COc1ccc(C2(O)C(=O)Nc3ccccc32)cc1 (stereo unspecified),1.93%
10,CC(=O)c1cccc(NC(=O)C2CCCN(S(=O)(=O)c3cccc4nonc34)C2)c1 (stereo unspecified),5.88%
11,COC(=O)CCNC(=O)c1ccc2[nH]c(C)c(C)c2c1,4.35%
12,Nn1c(SCC(=O)NC2CCCC2)nnc1-c1ccccc1F,-0.66%
13,Cc1noc(C)c1-c1ccc2ncnc(NC(C)c3ccco3)c2c1 (stereo unspecified),8.84%
14,COCCNc1nc(-n2nc(C)cc2C)nc2sc3c(c12)CCCC3,35.2% (active)
15,Cc1ccc(C(=O)NC(=S)Nc2ccc3[nH]c(=O)[nH]c3c2)cc1C,2.47%
16,CCC(O)C1CCN(Cc2cn(-c3ccc(OC)cc3)nc2-c2cccc(F)c2)CC1 (stereo unspecified),23.7%
17,Cc1csc2nc(O)c(C(=O)NCCN3CCOCC3)c(=O)n12,0.68%
18,COC(=O)C1=CO[C@@H](O[C@@H]2O[C@H](CO)[C@@H](O)[C@H](O)[C@H]2O)C2C1C[C@H](O)[C@@H]2C (stereo partly specified),-0.2%
19,COC(=O)c1cc(CNC(=O)CC(C)c2ccccc2)ccc1OC (stereo unspecified),-0.38%
20,CC(C)CC(=O)N=C1SC2CS(=O)(=O)CC2N1CCc1ccccc1 (stereo unspecified),-1.54%
21,CC1CCCCC1NC(=O)CN1CCC(O)(c2ccc3c(c2)OCO3)CC1 (stereo unspecified),-4.2%
22,Cn1cccc1-c1nc2ccccc2n1C,28.6% (active)
23,CN(C(=O)c1cccc(NC(=O)Cc2ccc(NC(=O)C3CCCN(C(=O)C4CC4)C3)cc2)c1)C1CC1 (stereo unspecified),0.61%
24,CCOC(=O)C1CCN(C(=O)Cn2cc(C#N)c3ccccc32)CC1,1%

row,Compound,inhibition
1,Cc1ccc(S(=O)(=O)N2CCC(C(=O)OCC(=O)N3CC(=O)Nc4ccccc43)CC2)cc1,-1.07%
2,O=C(NCc1ccc(F)cc1)c1cc(C2CCCCN2C(=O)C2CCCCC2)on1 (stereo unspecified),-0.56%
3,Cc1ccc2c(NC(=O)C3CC3)cccc2n1,3.11%
4,CC(C)(C)C(=O)NC1CC2CCCC(C1)N2C(=O)Nc1ccccc1F (stereo unspecified),-0.96%
5,COCCCNC(=O)CC1C[C@H](C(=O)N2CCCCC2)[C@@]2(CCc3ccccc3)c3[nH]c4ccccc4c3CCN2C1=O (stereo partly specified),0.45%
6,CN(C)CCCNC(=O)c1ccc2[nH]c3ccccc3c2c1,34.9% (active)
7,Cc1ccc(S(=O)(=O)N(CCCN(C)C)Cc2ccc3c(c2)OCO3)cc1,1.83%
8,CC(=O)c1nn(-c2ccccc2)c(=Nc2ccccc2)cc1C,2.4%
9,O=C(c1ccc(Cl)s1)N(Cc1nnc(-c2ccccc2Cl)o1)C1CC1,-1.65%
10,C/C(O)=C\c1nc(=O)c2c(C)cc(C)nc2n1-c1ccccc1,4.59%
11,CCCCCCc1cc2cc(-c3nnc(-c4ccccc4)o3)c(=O)oc2cc1O,4.92%
12,COc1ccc(CCNC(=O)CCC(=O)NC2CCCCC2)cc1OC,0.12%
13,CCOC(=O)c1cc(C(C)C)sc1NC(=O)COC(=O)c1nccnc1N,55.2% (active)
14,CSCCC(Nc1ccc(S(=O)(=O)N2CCOCC2)cc1[N+](=O)[O-])C(=O)OCC(=O)N(C(C)C)C(C)C (stereo unspecified),-2.32%
15,CN(C)c1cc(-c2ccc(F)cc2)oc(=O)c1Cl,-2.58%
16,Cc1cccn2c(=O)c3cc(C(=O)NCC4CCCO4)c(=N)n(Cc4ccc(F)cc4)c3nc12 (stereo unspecified),186% (active)
17,Cc1cc(C)cc(Oc2nc3c(C)cccn3c(=O)c2/C=C(\C#N)C(=O)NC2CCS(=O)(=O)C2)c1 (stereo unspecified),16.1%
18,C=CCNC(=O)C1CC2c3ccccc3C1c1ccccc12 (stereo unspecified),-1.94%
19,CCc1ccc(Nc2ncc3c(n2)CC(c2ccco2)CC3=O)cc1 (stereo unspecified),8.11%
20,COc1cccc(-c2coc3cc4oc(=O)c(CC(=O)O)c(C)c4cc23)c1,6.49%
21,CCCCc1cc(=O)oc2c(C)c(OCC(=O)N3CCC(C(N)=O)CC3)ccc12,13.9%
22,CN(C)c1ccnc(Nc2ccc(F)cc2)c1C#N,-3.67%
23,CC(C)C(c1nnnn1C(C)(C)C)N1CCN(Cc2cccnc2)CC1 (stereo unspecified),0.62%
24,COc1ccc(NC(=O)N2CCCC(C(=O)Nc3ccccc3OC)C2)cc1 (stereo unspecified),1.71%

row,Compound,inhibition
1,CN(C)C(=O)c1coc2nc3ccccc3nc12,131% (active)
2,O=c1cc(C(F)(F)F)[nH]c(=O)n1C1CCCCC1,-0.44%
3,COc1ccc(Cl)cc1NC(=O)c1cccc(N2C(=O)C3CC=CCC3C2=O)c1 (stereo unspecified),-2.03%
4,Cc1cc(=O)[nH]c(SCc2ccc(Cl)cc2)n1,0.44%
5,Cc1cc(=O)oc2c1ccc1ccccc12,37% (active)
6,Clc1ccc2c(c1)C1=C(C(c3ccncc3)O2)C(c2ccc(Br)cc2)n2ncnc2N1 (stereo unspecified),1.95%
7,Cc1ccc2[nH]c(=O)c(COC(=O)c3ccccn3)cc2c1,1.82%
8,O=C(c1cccc(N2CCCC2=O)c1)N1CCOCC1,-17.6%
9,COc1ccc(C2=NN(c3ccccc3)C(c3cccs3)C2)cc1 (stereo unspecified),113% (active)
10,COc1ccc(C2C(C#N)=C(N)N(c3ncn[nH]3)C3=C2C(=O)CCC3)cc1 (stereo unspecified),3.59%
11,O=C(c1ccc(Cl)cc1)N1N=C(c2ccccn2)CC1(O)C(F)(F)F (stereo unspecified),4.39%
12,COc1ccc2c(CC(=O)OCC(=O)Nc3ccccc3[N+](=O)[O-])coc2c1,2.62%
13,Cc1cc(C(=O)NC2CCN(Cc3ccccc3)CC2)n[nH]1,0.08%
14,O=C(NCCCN1CCOCC1)c1ccccc1NS(=O)(=O)c1ccc(Br)cc1,0.43%
15,O=C(NC1CCCC1)C(c1ccccn1)N(C(=O)c1csnn1)C1CCCC1 (stereo unspecified),2.16%
16,Cc1c(OC(C)C(=O)N[C@@H](Cc2ccccc2)C(=O)O)ccc2c3c(c(=O)oc12)CCCC3 (stereo partly specified),57.5% (active)
17,C=Cn1c(C(=O)O)ccc1-c1ccc(OC)cc1,1.98%
18,CN(CCC1CCOCC1)C(=O)CC1C(=O)NCCN1Cc1cccc(F)c1 (stereo unspecified),5.7%
19,O=C(CCCN1C(=O)CSc2ncccc21)N1CCN(c2cccc(C(F)(F)F)c2)CC1,3.32%
20,Cc1nc2nc(COc3ccccc3)[nH]n2c(=O)c1Cc1ccccc1,1.84%
21,O=C(NC1CC1)C(Cc1ccccc1)NS(=O)(=O)c1ccccc1F (stereo unspecified),2.61%
22,O=C(NCC(=O)N1CCN(c2ccccc2O)CC1)c1ccc2ccccc2c1,1.15%
23,Cc1ccc(CCNC(=O)c2ccc3nc4ccccc4c(=O)n3c2)cc1,12.9%
24,CCN1C(=O)N[C@@H](c2ccccc2)[C@H](C(C)=O)[C@H]1C,1.5%

row,Compound,inhibition
1,CCCSc1nc2c(c(=O)n(C)c(=O)n2C)n1Cc1ccc(C)cc1,1.01%
2,COCCNC(=O)c1ccc2nc(Cc3ccc(OC)c(OC)c3)oc2c1,2.67%
3,CCOc1ccc(C(CC(=O)O)NC(=O)C23CC4CC(CC(C4)C2)C3)cc1OC (stereo unspecified),-2.94%
4,CCOc1ccc(Nc2nc(Cc3nnc(SCC(=O)c4ccc(C)cc4)o3)cs2)cc1,-1.31%
5,Cc1cc(C)cc(NC(=O)C(OC(=O)c2ccc(O)cc2)c2ccccc2)c1 (stereo unspecified),2.39%
6,Cc1ccc(C2CC(c3cccc(NS(C)(=O)=O)c3)=NN2S(C)(=O)=O)cc1 (stereo unspecified),-2.56%
7,CCCCC(CC)CNC(=O)CCCCn1c(=O)[nH]c2ccsc2c1=O (stereo unspecified),-2.17%
8,O=c1[nH]c(=O)n(Cc2ccco2)c2c1C(C(F)(F)F)(C(F)(F)F)N=C(c1ccco1)N2,1.76%
9,Cc1ccccc1NC(=O)NC1(C(=O)N2CCCC2)CCCCC1,-0.74%
10,CCOc1ccc(-c2nc(C)sc2CC(=O)O)cc1,5.29%
11,CCc1n[nH]c(=S)n1/N=C/c1c[nH]c2ccc(Br)cc12,4.89%
12,O=C1CN(C(=O)COC(=O)C2CC(=O)N(Cc3ccco3)C2)c2ccccc2N1 (stereo unspecified),1.16%
13,Cc1ccc(-c2nc(COC(=O)c3c(C)noc3C)cs2)cc1,1.63%
14,CCC(C)(C)NC(=O)CN(C(=O)CCC(=O)Nc1cc(C)ccn1)c1ccc2c(c1)OCCO2,-0.12%
15,Cc1nc(-c2ccccc2)cn2c1nc1ccccc12,119% (active)
16,NS(=O)(=O)c1cc2c(cc1Cl)NC(C(Cl)Cl)NS2(=O)=O (stereo unspecified),2.88%
17,COC(=O)c1sc(-c2ccc(C(C)(C)C)cc2)cc1NC(=O)/C=C/C(=O)O,1.9%
18,Cc1cccc(-c2nc3ccc(C(=O)NCCN4CCN(C)CC4)cc3nc2-c2cccc(C)c2)c1,25.3%
19,C=CCC(CC=C)(C(N)=O)c1ccccc1,-1.04%
20,COc1cccc(NC(=O)CN(C)CC(=O)Nc2ccc3c(c2)CCC3)c1,55.8% (active)
21,CCCCN(C)CCCNC(=O)c1cc(-c2cccs2)nc2ccccc12,140% (active)
22,Cc1cccc(NC(=O)c2ccc3c(=O)n(CC4CCCO4)c(=S)[nH]c3c2)c1 (stereo unspecified),-2.72%
23,CN1CCC[C@@H]1CCO[C@](C)(c1ccccc1)c1ccc(Cl)cc1,-4.31%
24,Cc1nn(C)c(Oc2ccccc2)c1CCNS(=O)(=O)c1ccc(F)cc1,28.7% (active)

# Source: PubChem BioAssay AID588726 (The Scripps Research Institute Molecular Screening Center, 2011)
